Rows were chosen to be rich in hits. Some 2.9% of all compounds tested hit in one or more screens of this group.
ZTA counter: ZTA (EBV) inhibition in EBNA-1 counter-screen; AID 2234; inhibition, % at 11 µM; actives 0.15% (n = 320,000); P03206; ZTA-DNA binding, fluorescence polarization; in the data active means inhibition above about 33%
PAFAH1B3 FP inh: PAFAH1B3 (human) inhibition; Q15102; recombinant PAFAH1B3, FP-rhodamine probe, fluorescence polarization; inhibition, % at 3.39 µM; actives 0.28% (n = 340,000); AID 492972;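 active means inhibition above the screen-wide average of all tested compounds plus 3 SD, cut at about 25% in these data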;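 further: 0% = enzyme with DMSO only and 100% = wells lacking PAFAH1B3 protein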
Target sequence (Q15102 whole entry, looked up): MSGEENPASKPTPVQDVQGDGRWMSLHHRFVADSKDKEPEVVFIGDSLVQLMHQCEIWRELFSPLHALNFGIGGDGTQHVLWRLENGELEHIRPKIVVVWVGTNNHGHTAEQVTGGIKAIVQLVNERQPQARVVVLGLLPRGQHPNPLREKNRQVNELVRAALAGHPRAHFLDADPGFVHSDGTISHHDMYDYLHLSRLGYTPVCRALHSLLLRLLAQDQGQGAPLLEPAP
PAFAH1B2 inh: blocks human PAF acetylhydrolase 1b catalytic subunit 2 | actives 1.2% (n = 340,000) | recombinant PAFAH1B2, FP-rhodamine activity probe, fluorescence polarization | inhibition, % at 3.39 µM | P68402;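 active means inhibition above the mean of all tested compounds plus 3 SD, cut at about 24% in these data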;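 further: 0% = enzyme with DMSO and 100% = wells lacking PAFAH1B2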
Target sequence (P68402 whole entry, looked up): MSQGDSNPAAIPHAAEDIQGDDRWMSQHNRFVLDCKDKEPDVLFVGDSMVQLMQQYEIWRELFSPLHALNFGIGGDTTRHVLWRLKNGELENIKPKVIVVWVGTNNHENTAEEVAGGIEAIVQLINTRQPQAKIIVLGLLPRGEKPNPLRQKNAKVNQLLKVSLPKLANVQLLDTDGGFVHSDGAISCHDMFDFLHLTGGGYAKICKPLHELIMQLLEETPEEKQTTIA
PAFAH2 FP inh: inhibitors of human PAFAH2 | recombinant PAFAH2, FP-rhodamine activity probe, fluorescence polarization | Q99487 | inhibition, % at 3.39 µM | AID 492956 | actives 0.99% (n = 340,000);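 active means inhibition above the mean over all tested compounds plus 3 SD, cut at about 30% in these data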;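 further: inhibitors block probe labeling of enzyme so polarization drops; 0% = enzyme with DMSO and 100% = wells lacking PAFAH2 protein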
EBNA-1 inh: blocks EBNA-1 binding to DNA; AID 1950; inhibition, % at 14.8 µM; actives 0.34% (n = 300,000); EBNA-1 DNA binding, fluorescence polarization; in the data active means inhibition above about 28%
rCAG RNA binder: molecules binding r(CAG) RNA repeats; r(CAG) RNA repeat, TO-PRO-1 dye displacement fluorescence; inhibition, % at 3 µM; actives 1.3% (n = 370,000); AID 651821;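 active means inhibition above the plate cutoff, the mean of all test compounds on that plate plus 3 SD, cut at about 35% in these data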;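 further: 0% = DMSO alone and 100% = 100 µM mitoxantrone as full dye displacement; higher means more dye released from RNA so lower well fluorescence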
rCAG bind conf: r(CAG) RNA repeat binding, confirmation | TO-PRO-1 dye displacement fluorescence | inhibition, % at 3 µM | AID 652065 | shares compounds with rCAG RNA binder | actives 70% (n = 4,300);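 active means inhibition above a per-plate cutoff, the mean inhibition of sample wells plus 3 SD, cut at about 35% in these data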;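 further: loss of TO-PRO-1 fluorescence as compound displaces dye from 1x1 AA loop RNA; 0% = DMSO only wells and 100% = 100 µM mitoxantrone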
dCAG dye counter: counter-screen for rCAG RNA binders: DNA CAG dye complex inhibitors; shares compounds with rCAG RNA binder; d(CAG) DNA oligo TO-PRO-1 dye displacement, fluorescence; inhibition, % at 3 µM; actives 94% (n = 4,300); AID 652068;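 active means inhibition above its plate's cutoff, the mean test-well inhibition plus 3 SD, cut at about 4.8% in these data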;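 further: 0% = DNA dye mix with DMSO and 100% = 100 µM mitoxantrone; hits displace the dye from DNA and so lower well fluorescence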
dCAG dye DR: disrupts DNA CAG TO-PRO-1 complex in dose response | shares compounds with rCAG RNA binder | DNA CAG/GTC duplex TO-PRO-1 dye displacement fluorescence | IC50, µM | actives 20% (n = 250) | AID 686960; in the data active means IC50 below about 10 µM
The depositor's hits bear a star; i = inactive; . = no result shown.

SMILES	ZTA counter	PAFAH1B3 FP inh	PAFAH1B2 inh	PAFAH2 FP inh	EBNA-1 inh	rCAG RNA binder	rCAG bind conf	dCAG dye counter	others
CCCCc1cc(=O)oc2cc(C)cc(OCC(=O)N[C@@H](CSCc3ccccc3)C(=O)O)c12	7	4	1	9	-5	39*	47*	12*
COc1ccc(C(=O)OCC(=O)Nc2ncc([N+](=O)[O-])s2)cc1OC	-6	30*	9	40*	.	52*	74*	41*
COc1ccc([C@@H]2CC=C(C(=O)O)[C@H](c3ccc(Br)cc3)N2S(=O)(=O)c2ccc(C)cc2)cc1OC	.	10	18	3	.	47*	43*	14*
Cc1ccccc1OCCNC(=O)/C=C/c1ccc([N+](=O)[O-])cc1	15	2	2	1	3	-5	.	.
COCCCNC(=O)C[C@H]1C[C@@]2(C(=O)OC)C(=C[C@H](C3CCCC3)O[C@@H]2C)N(Cc2cccc3ccccc23)C1=O	.	.	.	.	.	1	.	.
O=C(COC(=O)c1ccc(F)c(S(=O)(=O)N2CCOCC2)c1)NCCc1ccccc1	1	1	0	-1	0	-4	.	.
O=C(O)COc1ccccc1/C=N/NC(=O)CSc1nc2ccccc2n1Cc1ccccc1	13	9	7	7	0	45*	55*	16*
CS(=O)(=O)c1ccc2nc(NC(=O)c3ccc(NS(=O)(=O)c4cccc([N+](=O)[O-])c4)cc3)sc2c1	4	7	11	-17	14	72*	70*	31*	dCAG dye DR=9.4*
O=C(Nc1nc2c(F)cccc2s1)C1CC1	-3	4	4	0	-5	1	.	.
Nc1ccc(C(=O)OCCCc2nc3cc4ccccc4cc3[nH]2)cc1	8	8	5	17	3	3	.	.
Cn1c(SCC(=O)Nc2ccc(S(=O)(=O)Nc3nccs3)cc2)nc2sc3c(c2c1=O)CCCC3	.	.	.	.	.	74*	77*	43*
CCOc1ccc(-n2c(SCC(=O)Nc3ccc(S(=O)(=O)Nc4nccs4)cc3)nnc2-c2ccccc2)cc1	.	.	.	.	.	80*	72*	38*
C/C(=N\NC(=O)c1cc2ccccc2cc1O)c1ccc(C)o1	5	4	10	4	2	43*	12	6.5*
CC(C)C[C@H]1COc2cc(NCCCN3CCOCC3)ccc2S(=O)(=O)N1	.	.	.	.	.	2	.	.
Cc1ccc(CN2[C@@H](Cc3ccccc3)C(=O)CS2(=O)=O)cc1	-13	4	10	-5	.	41*	21	9.1*
CCOC(=O)[C@]12CCCCC/C=C\1N(Cc1ccc(OC)cc1)C(=O)[C@H]2CC(=O)N1CCN(C(=O)c2ccco2)CC1	.	.	.	.	.	7	.	.
COC(=O)[C@H](CC(C)C)N(Cc1cn(Cc2ccccc2)nn1)S(=O)(=O)c1ccc(F)cc1Br	.	.	.	.	.	3	.	.
Cc1ccc(C(=O)C2CCN(CC(=O)NCc3cccs3)CC2)cc1	.	.	.	.	.	5	.	.
C/C(=N\NC(=O)c1cc2ccccc2cc1O)c1cccs1	1	16	6	9	5	50*	9	4
COc1ccc(OC)c(N(CC(=O)N2CCCC2)S(C)(=O)=O)c1	-13	3	-5	-1	-1	-2	.	.
COc1cc(/C=C(/C#N)c2ccc(F)cc2)ccc1OCc1ccc(C(=O)O)o1	3	8	14	14	5	52*	46*	10*
Fc1ccc(-c2cc(-c3nnc4sc(Cc5cccs5)nn34)[nH]n2)cc1	.	.	.	.	.	21	.	.
Cc1c(Br)c(O)c(Br)c2sc(=O)oc12	2	14	7	-1	-1	92*	42*	21*	dCAG dye DR=>30
COc1ccc(-n2c(SCC(=O)NNC(=S)Nc3ccc(C)cc3)nnc2-c2ccccc2)cc1	.	.	.	.	.	30	.	.
CC(C)(C)C1CCC2(CC1)SCC(=O)N2c1ccccc1 (stereo not drawn)	2	7	3	3	2	2	.	.
SMILES	ZTA counter	PAFAH1B3 FP inh	PAFAH1B2 inh	PAFAH2 FP inh	EBNA-1 inh	rCAG RNA binder	rCAG bind conf	dCAG dye counter	others
COc1ccc2nc(Nc3nc4cc5c(cc4s3)OCO5)sc2c1	-26	16	0	-8	4	44*	32	20*
O=c1cc(-c2ccc(O)c(O)c2)oc2c1ccc1ccccc12	1	34*	14	48*	.	57*	61*	28*
CN1CC=C(c2ccccc2)N(c2ccccc2)C1=O	.	.	.	.	.	3	.	.
Cc1cccc(C(=O)Nc2nc3ncccn3c2-c2ccccc2)c1	.	.	.	.	.	0	.	.
Cc1cc2c(c(=O)o1)C(c1ccc([N+](=O)[O-])o1)C(C#N)=C(N)O2 (stereo not drawn)	5	.	.	.	3	-3	.	.
Cc1ccc(-c2nc3ccc(C(=O)O)cc3nc2-c2ccc(C)cc2)cc1	-12	12	7	1	4	3	.	.
O=C(Nc1ccc(OC(F)(F)F)cc1)N1CCc2nc(NCc3cccc(Oc4ccccc4)c3)ncc2C1	.	.	.	.	.	7	.	.
O=S(=O)(N/N=C1/CC(c2ccccc2)Oc2ccccc21)c1ccccc1 (stereo not drawn)	.	3	7	14	.	36*	32	9.6*
Cc1cc(/C=C2/C(=N)N3C(=NC2=O)SN=C3S(C)(=O)=O)c(C)n1-c1ccccc1F	4	-6	-6	-9	2	80*	83*	56*
COC(=O)[C@]12C[C@H](CC(=O)N3CCN(C(=O)c4ccco4)CC3)C(=O)N(Cc3cccc4ccccc34)C1=C[C@H](C1CCCC1)O[C@@H]2C	.	.	.	.	.	10	.	.
Cc1ccc(Cc2c(-c3ccc(Br)cc3)nc3ccc(Cl)cn23)cc1	.	.	.	.	.	41*	12	10*
O=C(NC(=S)Nc1cc([N+](=O)[O-])ccc1O)c1ccc2c(c1)OCO2	0	21	18	14	-1	9	.	.
O=C(Nc1ccc(F)cc1)Nc1nnc(COc2ccccc2F)s1	-24	-23	-9	-33	-16	63*	38*	27*
COC(=O)c1cc(=O)nc(NN=C2c3ccccc3-c3ccccc32)s1	.	.	.	.	.	38*	94*	77*
CCOc1cccc(NC(=O)CSc2sc3c(O)cc(=O)[nH]c3c2C#N)c1	-2	9	1	-1	4	39*	23	9.4*
